Our source for the outcome and AC50 values is PubChem BioAssay (EPA / NIEHS).

Where “and” joins values, the source holds several entries; their conditions need not be identical. Equal entries are not always repeated. Inconclusive results are not listed. Where a structure was tested more than once in an assay, its records may differ in their call. Calls of active or inactive are those of the source. How the source made its calls: active means hit-call score of the fitted dose curve at least 0.9, where 1 is the maximum; inconclusive means response in the unintended direction; inactive means score below 0.9.

A short description of experiment [1]: ATG_M_06_XSP2: Attagene TRANS-FACTORIAL Multi-Species (XSP2) HepG2 Assay for M06 Transcription Factor (Internal Marker) (AID 2283811).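 Further: hits are increases in signal above the DMSO baseline.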 The essentials:
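Readout: fluorescent reporter-mRNA peaks by capillary electrophoresis after RT-PCR and HpaI digest, scored upward relative to DMSO. Transfected HepG2, 24 h chemical exposure, with 3 nM 6-alpha-fluorotestosterone and 1.5 nM norgestrel added.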

The test system of experiment [2] is turtle Estrogen Receptor (ERa), gene 101933533. Kind of experiment: ATG_trERa_XSP2: Attagene TRANS-FACTORIAL Multi-Species (XSP2) HepG2 Assay for turtle Estrogen Receptor (ERa) (AID 2283812).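 Further: actives raise reporter signal above DMSO so AC50 reflects agonist activity.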 The essentials: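 Readout is reporter mRNA quantified by RT-PCR with capillary electrophoresis after 24 h compound exposure, increase relative to DMSO. Uses transiently transfected human HepG2 liver cells carrying a chimeric turtle ERa-Gal4 receptor driving GAL4-UAS reporters.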

The target of experiment [3] is Estrogen receptor beta (Homo sapiens) (UniProt Q92731). Kind of experiment: ATG_hERb_XSP2: Attagene TRANS-FACTORIAL Multi-Species (XSP2) HepG2 Assay for human Estrogen Receptor (ERb) (AID 2283813).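 Further: actives raise reporter mRNA above DMSO so AC50 reflects agonist induction.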 The essentials:
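Transient TRANS reporter system in HepG2: after 24 h of chemical, RNA is reverse-transcribed, reporter cDNA amplified, FAM-labelled and sized by capillary electrophoresis. Induction of the human ERb-Gal4 reporter is measured relative to DMSO.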

Experiment [4] addresses zebrafish Estrogen Receptor (ER1), esr1 (gene 259252) (UniProt P57717). Kind of experiment: ATG_zfER1_XSP2: Attagene TRANS-FACTORIAL Multi-Species (XSP2) HepG2 Assay for zebrafish Estrogen Receptor (ER1) (AID 2283816). The essentials: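 After 24 h compound exposure, RNA from transfected HepG2 cells was reverse-transcribed and reporter transcripts resolved by capillary electrophoresis. The TRANS format reads exogenous zebrafish ER1-Gal4 chimera activity on GAL4-UAS elements; gain of signal against DMSO.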

The target of experiment [5] is chicken Estrogen Receptor (ERa), ESR1 (gene 396099) (UniProt P06212). Kind of experiment: ATG_chERa_XSP2: Attagene TRANS-FACTORIAL Multi-Species (XSP2) HepG2 Assay for chicken Estrogen Receptor (ERa) (AID 2283817).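 Further: actives raise reporter signal above DMSO so AC50 reflects ER activation.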 The essentials:
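Readout: fluorescent reporter-transcript fragments resolved by capillary electrophoresis after RT-PCR and HpaI cut. Chicken ERa-Gal4 fusion in transiently transfected HepG2, dosed for 24 h; activity taken as increase over DMSO baseline.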

In experiment [6] the test system is zebrafish Estrogen Receptor (ER2a), gene 317734. Put plainly: ATG_zfER2a_XSP2: Attagene TRANS-FACTORIAL Multi-Species (XSP2) HepG2 Assay for zebrafish Estrogen Receptor (ER2a) (AID 2283818).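 Further: hits raise reporter mRNA so AC50 reflects activation of zebrafish ER2a.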 The essentials:
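Multiplexed trans-reporter readout: RT-PCR then capillary electrophoresis of reporter transcripts after 24 h compound treatment. Human HepG2 carries transfected zebrafish ER2a-Gal4 chimera; 3 nM 6-alpha-fluorotestosterone plus 1.5 nM norgestrel present. Induction scored against DMSO.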

Experiment [7] has as its system frog Estrogen Receptor (ER), gene 398734. Kind of experiment: ATG_frER1_XSP2: Attagene TRANS-FACTORIAL Multi-Species (XSP2) HepG2 Assay for frog Estrogen Receptor (ER) (AID 2283821).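 Further: hits raise reporter mRNA above DMSO baseline so potency means agonist or activator.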 The essentials: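 Reporter mRNA induction, detected as fluorescence after RT-PCR and capillary electrophoresis, is the endpoint; activity is fitted upward against DMSO. Cells are human liver HepG2 carrying transfected NR-Gal4 chimeras with GAL4-UAS-driven reporters, harvested 24 h post-dosing.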

Experiment [8] concerns zebrafish Estrogen Receptor (ER2b), gene 317733. Kind of experiment: ATG_zfER2b_XSP2: Attagene TRANS-FACTORIAL Multi-Species (XSP2) HepG2 Assay for zebrafish Estrogen Receptor (ER2b) (AID 2283823).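 Further: fitted upward as reporter gain over DMSO so potency reflects activation.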 The essentials:
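Reporter transcripts quantified by RT-PCR, fluorescent labelling and capillary electrophoresis after 24 h dosing of transfected HepG2 expressing zebrafish ER2b-GAL4 fusion. Medium contained 3 nM 6-alpha-fluorotestosterone plus 1.5 nM norgestrel; DMSO baseline.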

Experiment [9] addresses Estrogen receptor (Homo sapiens) (UniProt P03372). Put plainly: ATG_hERa_XSP2: Attagene TRANS-FACTORIAL Multi-Species (XSP2) HepG2 Assay for human Estrogen Receptor (ERa) (AID 2283827). The essentials: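 Trans-activation of exogenous human ERa-Gal4 chimera read in HepG2 as reporter transcript after 24 h exposure; medium included 3 nM 6-alpha-fluorotestosterone and 1.5 nM norgestrel. Quantified by RT-PCR with capillary electrophoresis, positive-direction fitting against DMSO.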

Experiment [10] concerns frog Estrogen Receptor (ER2), gene 100174814. Kind of experiment: ATG_frER2_XSP2: Attagene TRANS-FACTORIAL Multi-Species (XSP2) HepG2 Assay for frog Estrogen Receptor (ER2) (AID 2283828). The essentials: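 Cells were transfected with reporter constructs under GAL4-UAS control, dosed with chemicals for 24 h, then lysed for RNA; the frog ER2-driven reporter mRNA was quantified by capillary electrophoresis of labeled PCR fragments, with activity fitted upward from DMSO.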

Experiment [11] deals with GAL4 Transcription Factor (Internal Marker), GAL4 (gene 855828) (UniProt P04386). Kind of experiment: ATG_GAL4_XSP2: Attagene TRANS-FACTORIAL Multi-Species (XSP2) HepG2 Assay for GAL4 Transcription Factor (Internal Marker) (AID 2283814).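 Further: GAL4 reporter mRNA background control in MRTU transfected cells not a receptor target.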 The essentials: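 Background-control readout: gain-of-signal fitted against DMSO. After 24 h exposure of transfected HepG2 (MRTU, GAL4-UAS reporters; 3 nM 6-alpha-fluorotestosterone, 1.5 nM norgestrel present), transcripts quantified by RT-PCR and capillary electrophoresis fluorescence.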
Sequence of GAL4 Transcription Factor (Internal Marker), GAL4 (gene 855828) (P04386 whole entry, looked up, the tested form may be a part): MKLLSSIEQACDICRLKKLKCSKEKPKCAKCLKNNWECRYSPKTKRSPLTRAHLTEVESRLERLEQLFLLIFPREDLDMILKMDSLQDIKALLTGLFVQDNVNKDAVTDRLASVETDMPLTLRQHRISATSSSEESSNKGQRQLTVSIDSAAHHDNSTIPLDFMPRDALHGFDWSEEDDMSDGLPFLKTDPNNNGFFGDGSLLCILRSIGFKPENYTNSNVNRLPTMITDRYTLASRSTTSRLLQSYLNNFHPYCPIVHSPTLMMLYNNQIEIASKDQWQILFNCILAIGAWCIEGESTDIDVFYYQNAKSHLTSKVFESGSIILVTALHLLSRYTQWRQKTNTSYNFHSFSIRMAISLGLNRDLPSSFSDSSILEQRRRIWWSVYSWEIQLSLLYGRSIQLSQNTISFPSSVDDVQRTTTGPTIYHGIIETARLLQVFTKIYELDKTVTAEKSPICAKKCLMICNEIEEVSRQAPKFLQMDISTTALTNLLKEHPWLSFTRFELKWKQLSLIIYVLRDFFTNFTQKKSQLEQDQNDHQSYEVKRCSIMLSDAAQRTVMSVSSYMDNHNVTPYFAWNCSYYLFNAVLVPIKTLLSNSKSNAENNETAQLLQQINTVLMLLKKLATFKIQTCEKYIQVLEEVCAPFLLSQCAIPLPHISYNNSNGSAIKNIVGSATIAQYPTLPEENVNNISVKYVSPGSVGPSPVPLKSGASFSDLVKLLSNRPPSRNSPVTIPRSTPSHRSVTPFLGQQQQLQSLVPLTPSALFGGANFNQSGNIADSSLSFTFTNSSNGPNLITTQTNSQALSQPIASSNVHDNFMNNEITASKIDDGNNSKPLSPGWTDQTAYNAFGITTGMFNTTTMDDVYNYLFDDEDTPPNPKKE

In experiment [12] the test system is chicken Androgen Receptor (AR), gene 422165. Put plainly: ATG_chAR_XSP2: Attagene TRANS-FACTORIAL Multi-Species (XSP2) HepG2 Assay for chicken Androgen Receptor (AR) (AID 2283819).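 Further: hits raise reporter mRNA above DMSO so potency is for activation.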 The essentials:
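Readout is reporter mRNA induction via RT-PCR/capillary electrophoresis after 24 h chemical exposure, positive direction relative to DMSO. Transiently transfected HepG2 express chimeric chicken AR–GAL4; AR stimulated by 3 nM 6-alpha-fluorotestosterone and 1.5 nM norgestrel.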

A short description of experiment [13]: ATG_M_19_XSP2: Attagene TRANS-FACTORIAL Multi-Species (XSP2) HepG2 Assay for M32 Transcription Factor (Internal Marker) (AID 2283822). The essentials:
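Internal background marker in a multi-species nuclear receptor TRANS panel: transfected HepG2 cells exposed 24 h, with 3 nM 6-alpha-fluorotestosterone and 1.5 nM norgestrel present. Readout is RT-PCR of reporter transcripts resolved by capillary electrophoresis, gain-of-signal versus DMSO.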

The nature of experiment [14]: ATG_M_32_XSP2: Attagene TRANS-FACTORIAL Multi-Species (XSP2) HepG2 Assay for M19 Transcription Factor (Internal Marker) (AID 2283826). The essentials:
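HepG2 cells transiently transfected with GAL4-UAS reporter units; XSP2 panel included 3 nM 6-alpha-fluorotestosterone and 1.5 nM norgestrel for androgen receptor stimulation. Reporter mRNA read 24 h post-dosing by RT-PCR/capillary electrophoresis; fitted upward versus DMSO.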

Sequence of Estrogen receptor beta (Homo sapiens) (Q92731 whole entry, looked up, the tested form may be a part): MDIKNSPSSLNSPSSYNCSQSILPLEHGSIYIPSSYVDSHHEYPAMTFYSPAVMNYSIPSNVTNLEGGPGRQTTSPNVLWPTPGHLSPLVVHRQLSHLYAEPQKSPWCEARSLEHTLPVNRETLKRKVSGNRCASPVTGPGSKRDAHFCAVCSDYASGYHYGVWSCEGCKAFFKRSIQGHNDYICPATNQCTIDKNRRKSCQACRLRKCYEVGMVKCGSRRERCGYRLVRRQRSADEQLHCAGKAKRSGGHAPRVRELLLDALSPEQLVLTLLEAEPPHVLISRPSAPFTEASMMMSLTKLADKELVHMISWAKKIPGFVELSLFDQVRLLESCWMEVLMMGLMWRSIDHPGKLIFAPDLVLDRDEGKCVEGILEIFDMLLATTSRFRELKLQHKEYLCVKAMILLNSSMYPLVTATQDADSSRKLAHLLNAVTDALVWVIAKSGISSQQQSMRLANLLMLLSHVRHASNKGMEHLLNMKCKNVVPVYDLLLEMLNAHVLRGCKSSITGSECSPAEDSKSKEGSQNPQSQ
Sequence of Estrogen receptor (Homo sapiens) (P03372 whole entry, looked up, the tested form may be a part): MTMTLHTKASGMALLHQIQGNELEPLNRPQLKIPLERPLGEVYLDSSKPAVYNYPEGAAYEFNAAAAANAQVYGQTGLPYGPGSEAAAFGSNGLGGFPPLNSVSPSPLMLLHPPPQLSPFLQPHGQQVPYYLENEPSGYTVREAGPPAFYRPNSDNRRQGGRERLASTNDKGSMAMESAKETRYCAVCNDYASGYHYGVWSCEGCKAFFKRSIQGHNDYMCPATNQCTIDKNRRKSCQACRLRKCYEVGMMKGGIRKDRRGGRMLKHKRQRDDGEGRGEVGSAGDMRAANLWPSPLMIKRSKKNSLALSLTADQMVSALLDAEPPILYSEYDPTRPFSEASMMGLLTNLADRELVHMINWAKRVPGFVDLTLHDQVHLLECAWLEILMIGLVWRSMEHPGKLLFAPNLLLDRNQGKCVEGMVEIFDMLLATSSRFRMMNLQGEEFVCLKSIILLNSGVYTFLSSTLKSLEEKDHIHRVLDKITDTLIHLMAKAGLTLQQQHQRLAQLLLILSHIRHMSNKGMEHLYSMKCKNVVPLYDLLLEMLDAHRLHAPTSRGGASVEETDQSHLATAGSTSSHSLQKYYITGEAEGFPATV
Sequence of chicken Estrogen Receptor (ERa), ESR1 (gene 396099) (P06212 whole entry, looked up, the tested form may be a part): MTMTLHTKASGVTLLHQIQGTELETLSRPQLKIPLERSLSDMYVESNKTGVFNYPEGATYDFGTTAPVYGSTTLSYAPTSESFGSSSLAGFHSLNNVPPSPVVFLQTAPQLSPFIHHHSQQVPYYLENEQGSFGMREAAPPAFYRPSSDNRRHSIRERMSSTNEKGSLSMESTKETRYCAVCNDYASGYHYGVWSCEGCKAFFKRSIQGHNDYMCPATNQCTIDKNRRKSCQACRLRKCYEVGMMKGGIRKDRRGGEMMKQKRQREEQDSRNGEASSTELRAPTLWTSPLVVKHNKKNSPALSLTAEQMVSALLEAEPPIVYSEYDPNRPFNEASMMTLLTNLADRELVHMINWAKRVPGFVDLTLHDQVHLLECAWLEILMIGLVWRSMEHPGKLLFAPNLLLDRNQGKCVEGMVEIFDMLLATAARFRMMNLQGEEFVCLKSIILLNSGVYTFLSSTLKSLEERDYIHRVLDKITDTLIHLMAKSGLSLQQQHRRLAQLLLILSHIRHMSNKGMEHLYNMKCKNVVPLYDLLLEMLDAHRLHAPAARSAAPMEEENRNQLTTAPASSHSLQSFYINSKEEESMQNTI
Sequence of zebrafish Estrogen Receptor (ER1), esr1 (gene 259252) (P57717 whole entry, looked up, the tested form may be a part): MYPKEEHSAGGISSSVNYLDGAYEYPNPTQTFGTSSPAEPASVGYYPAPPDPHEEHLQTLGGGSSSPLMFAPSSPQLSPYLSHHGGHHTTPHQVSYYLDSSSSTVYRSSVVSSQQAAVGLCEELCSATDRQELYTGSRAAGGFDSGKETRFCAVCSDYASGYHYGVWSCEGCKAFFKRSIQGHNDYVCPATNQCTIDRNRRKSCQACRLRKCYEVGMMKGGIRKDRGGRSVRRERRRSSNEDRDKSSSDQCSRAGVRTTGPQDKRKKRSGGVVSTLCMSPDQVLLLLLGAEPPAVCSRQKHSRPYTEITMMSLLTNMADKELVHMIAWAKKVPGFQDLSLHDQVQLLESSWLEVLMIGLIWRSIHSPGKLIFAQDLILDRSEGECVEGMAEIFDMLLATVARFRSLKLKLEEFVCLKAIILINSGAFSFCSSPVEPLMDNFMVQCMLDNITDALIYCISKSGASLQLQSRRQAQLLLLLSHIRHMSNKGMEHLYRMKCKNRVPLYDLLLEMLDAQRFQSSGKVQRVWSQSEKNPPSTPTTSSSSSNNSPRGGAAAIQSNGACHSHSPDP

Consider `CCCCc1ccc(O)cc1`, for which the result in experiment [1] was inactive. Besides, the AC50 (commonly the midpoint of the concentration-response curve, whichever way the signal moves) in [2] was 2.42 µM (active) and 3.02 µM (active); in experiment [3], 2.45 µM (active) and 2.3 µM (active); in experiment [4] it was 69.6 µM (active) and 7.15 µM (active); in experiment [5], 3.21 µM (active) and 1.79 µM (active); in experiment [6], 6.3 µM (active) and 1.66 µM (active); in [7] it was 1.96 µM (active) and 1.08 µM (active). Further, the AC50 in [8] is 12.5 µM (active) and 5.32 µM (active); in experiment [9] it was 4.58 µM (active) and 3.47 µM (active); in experiment [10], 4.69 µM (active) and 2.33 µM (active).

For the molecule `CCC(C)(C)c1ccc(O)cc1`, the AC50 in [2] was 4.29 µM (active) and 1.92 µM (active); in experiment [3], 44.4 µM (active) and 3.05 µM (active); in [4] it was 34.1 µM (active) and 7.34 µM (active); in experiment [5], 3.58 µM (active) and 2.33 µM (active); in experiment [7], 25.9 µM (active) and 2.38 µM (active); in experiment [8], 13.9 µM (active) and 3.03 µM (active). The AC50 in experiment [9] was 6.43 µM (active) and 3.44 µM (active); in [10] it was 27.9 µM (active) and 3.07 µM (active). For the same molecule, the call in experiment [11], in experiment [6], in experiment [12], in experiment [13] and in experiment [14] was inactive.

For `CC(C)(C)c1ccc(O)cc1`, the molecule was classed as inactive in experiment [1], in [6], in experiment [7] and in experiment [14]. Also, the half-maximal activity concentration (AC50) in experiment [2] was 6.07 µM (active) and 4.64 µM (active); in [4] it was 170 µM (active) and 51.1 µM (active); in experiment [5], 4.76 µM (active) and 6.06 µM (active); in [7], 26.6 µM (active); in experiment [8] it was 34.3 µM (active) and 13.7 µM (active); in experiment [10] it was 14.9 µM (active) and 6.96 µM (active).
